Data as given in PubChem BioAssay AID1159580 (chemical genetic matrix, 2015).
Hit rate of the full screen: of about 5,500 compounds, about 2,000 (36%) were called active. Not shown: some 18% with an inconclusive outcome. Cut-off read from the data, not from the text of the source: active = normalized growth mostly below about 0.91 (no sharp cut-off); inconclusive = no clear call, values can overlap the other calls; inactive = mostly above about 0.92. Some of the results follow.

Assay: chemical genetic growth profiling, strain panel (AID 1159580);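 note: tested at 20 µM; growth read once vehicle control cultures reached saturation at 30 °C; 1 = growth at the plate median or of vehicle wells; lower values mean less growth of the strain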
Details: growth OD

Measured: normalized growth

CC1(C)C2CC[C@]3(C)C(C(=O)C=C4[C@@H]5C[C@@](C)(C(=O)O)CC[C@]5(C)CC[C@]43C)[C@@]2(C)CC[C@@H]1OC(=O)CCC(=O)O (stereo partly drawn)
inactive: S. cerevisiae deletion strains, locus YKL009W, strain mrt4, stronger effect = lower value 0.975 | S. cerevisiae deletion strains, locus YKL068W, stronger effect = lower value 0.986 | S. cerevisiae deletion strains, locus YKL085W, strain MDH1 (second series), stronger effect = lower value 0.984 | S. cerevisiae deletion strains, locus YKL085W, strain MDH1, stronger effect = lower value 0.984 | S. cerevisiae deletion strains, locus YKL160W, strain elf1, stronger effect = lower value 0.938 | S. cerevisiae deletion strains, locus YKL190W, strain CNB1, stronger effect = lower value 0.991 | S. cerevisiae deletion strains, locus YKR001C, strain vps1, stronger effect = lower value 0.999 | S. cerevisiae deletion strains, locus YKR026C, strain gcn3, stronger effect = lower value 0.987 | S. cerevisiae deletion strains, locus YKR091W, strain srl3, stronger effect = lower value 0.989 | S. cerevisiae deletion strains, locus YLL001W, strain dnm1, stronger effect = lower value 1 | S. cerevisiae deletion strains, locus YLL026W, stronger effect = lower value 0.977 | S. cerevisiae deletion strains, locus YLL041C, strain sdh2, stronger effect = lower value 0.982 | S. cerevisiae deletion strains, locus YLR027C, strain aat2, stronger effect = lower value 1 | S. cerevisiae deletion strains, locus YLR039C, strain RIC1, stronger effect = lower value 0.944 | S. cerevisiae deletion strains, locus YLR058C, strain SHM2, stronger effect = lower value 0.986 | S. cerevisiae deletion strains, locus YLR102C, strain apc9, stronger effect = lower value 0.996 | S. cerevisiae deletion strains, locus YLR221C, strain rsa3, stronger effect = lower value 1 | S. cerevisiae deletion strains, locus YLR258W, strain gsy2, stronger effect = lower value 0.98 | S. cerevisiae deletion strains, locus YLR262C, strain YPT6 (second series), stronger effect = lower value 0.962 | S. cerevisiae deletion strains, locus YLR262C, strain YPT6, stronger effect = lower value 0.91 | S. cerevisiae deletion strains, locus YLR268W, strain sec22, stronger effect = lower value 0.998 | S. cerevisiae deletion strains, locus YLR320W, strain mms22, stronger effect = lower value 0.999 | S. cerevisiae deletion strains, locus YLR330W, strain CHS5, stronger effect = lower value 0.992 | S. cerevisiae deletion strains, locus YLR342W, strain FKS1 (second series), stronger effect = lower value 0.995 | S. cerevisiae deletion strains, locus YLR342W, strain FKS1, stronger effect = lower value 0.985 | S. cerevisiae deletion strains, locus YLR357W, strain rsc2, stronger effect = lower value 0.967 | S. cerevisiae deletion strains, locus YLR370C, strain arc18, stronger effect = lower value 0.967 | S. cerevisiae deletion strains, locus YLR371W, strain rom2, stronger effect = lower value 1 | S. cerevisiae deletion strains, locus YLR384C, strain iki3, stronger effect = lower value 0.983 | S. cerevisiae deletion strains, locus YLR418C, strain cdc73, stronger effect = lower value 0.968 | S. cerevisiae deletion strains, locus YML016C, strain PPZ1, stronger effect = lower value 1 | S. cerevisiae deletion strains, locus YML032C, strain rad52, stronger effect = lower value 0.994 | S. cerevisiae deletion strains, locus YML120C, strain ndi1, stronger effect = lower value 0.997 | S. cerevisiae deletion strains, locus YML124C, strain tub3, stronger effect = lower value 1 | S. cerevisiae deletion strains, locus YMR058W, strain fet3, stronger effect = lower value 1.04 | S. cerevisiae deletion strains, locus YMR078C, strain ctf18, stronger effect = lower value 0.976 | S. cerevisiae deletion strains, locus YMR125W, strain sto1, stronger effect = lower value 0.975 | S. cerevisiae deletion strains, locus YMR129W, stronger effect = lower value 0.99 | S. cerevisiae deletion strains, locus YMR205C, strain PFK2, stronger effect = lower value 0.97 | S. cerevisiae deletion strains, locus YMR223W, strain ubp8, stronger effect = lower value 0.973 | S. cerevisiae deletion strains, locus YMR231W, strain pep5, stronger effect = lower value 0.978 | S. cerevisiae deletion strains, locus YMR263W, strain SAP30, stronger effect = lower value 1 | S. cerevisiae deletion strains, locus YMR307W, strain GAS1, stronger effect = lower value 1.01 | S. cerevisiae deletion strains, locus YNL067W, strain RPL9B, stronger effect = lower value 1.02 | S. cerevisiae deletion strains, locus YNL071W, strain lat1, stronger effect = lower value 0.994 | S. cerevisiae deletion strains, locus YNL183C, strain NPR1, stronger effect = lower value 0.991 | S. cerevisiae deletion strains, locus YNL209W, strain ssb2, stronger effect = lower value 0.967 | S. cerevisiae deletion strains, locus YNL233W, strain BNI4, stronger effect = lower value 1.03 | S. cerevisiae deletion strains, locus YNL248C, strain rpa49, stronger effect = lower value 0.909 | S. cerevisiae deletion strains, locus YNL250W, strain rad50, stronger effect = lower value 0.949 | S. cerevisiae deletion strains, locus YNL271C, strain bni1, stronger effect = lower value 0.983 | S. cerevisiae deletion strains, locus YNL298W, strain CLA4, stronger effect = lower value 0.997 | S. cerevisiae deletion strains, locus YNL307C, strain MCK1, stronger effect = lower value 0.992 | S. cerevisiae deletion strains, locus YNL322C, strain KRE1 (second series), stronger effect = lower value 0.979 | S. cerevisiae deletion strains, locus YNL322C, strain KRE1, stronger effect = lower value 0.99 | S. cerevisiae deletion strains, locus YNR049C, strain mso1, stronger effect = lower value 0.983 | S. cerevisiae deletion strains, locus YNR052C, strain pop2, stronger effect = lower value 0.975 | S. cerevisiae deletion strains, locus YOL006C, strain TOP1, stronger effect = lower value 1.04 | S. cerevisiae deletion strains, locus YOL012C, strain htz1 1.07 | S. cerevisiae deletion strains, locus YOL147C, strain pex11, stronger effect = lower value 0.989 | S. cerevisiae deletion strains, locus YOR001W, strain rrp6, stronger effect = lower value 1.03 | S. cerevisiae deletion strains, locus YOR061W, strain CKA2, stronger effect = lower value 0.991 | S. cerevisiae deletion strains, locus YOR069W, strain VPS5, stronger effect = lower value 0.982 | S. cerevisiae deletion strains, locus YOR070C, strain gyp1, stronger effect = lower value 0.986 | S. cerevisiae deletion strains, locus YOR080W, strain dia2, stronger effect = lower value 1.01 | S. cerevisiae deletion strains, locus YOR083W, strain WHI5, stronger effect = lower value 0.891 | S. cerevisiae deletion strains, locus YOR106W, strain vam3, stronger effect = lower value 0.896 | S. cerevisiae deletion strains, locus YOR136W, strain idh2, stronger effect = lower value 0.998 | S. cerevisiae deletion strains, locus YOR144C, strain elg1, stronger effect = lower value 1 | S. cerevisiae deletion strains, locus YOR184W, strain ser1, stronger effect = lower value 0.96 | S. cerevisiae deletion strains, locus YOR231W, strain MKK1, stronger effect = lower value 1.06 | S. cerevisiae deletion strains, locus YOR265W, strain rbl2, stronger effect = lower value 0.974 | S. cerevisiae deletion strains, locus YOR270C, strain vph1, stronger effect = lower value 0.867 | S. cerevisiae deletion strains, locus YOR290C, strain snf2, stronger effect = lower value 0.96 | S. cerevisiae deletion strains, locus YOR316C, strain cot1, stronger effect = lower value 0.992 | S. cerevisiae deletion strains, locus YPL051W, strain arl3, stronger effect = lower value 0.966 | S. cerevisiae deletion strains, locus YPL055C, strain LGE1, stronger effect = lower value 1.08 | S. cerevisiae deletion strains, locus YPL078C, strain atp4, stronger effect = lower value 0.962 | S. cerevisiae deletion strains, locus YPL106C, strain sse1, stronger effect = lower value 0.986 | S. cerevisiae deletion strains, locus YPL240C, strain hsp82, stronger effect = lower value 0.978 | S. cerevisiae deletion strains, locus YPL241C, strain CIN2, stronger effect = lower value 0.992 | S. cerevisiae deletion strains, locus YPL256C, strain CLN2, stronger effect = lower value 1.05 | S. cerevisiae deletion strains, locus YPR119W, strain clb2, stronger effect = lower value 0.992 | S. cerevisiae deletion strains, locus YPR141C, strain kar3, stronger effect = lower value 0.999 | S. cerevisiae deletion strains, locus YPR163C, strain tif3, stronger effect = lower value 0.983 | S. cerevisiae deletion strains, locus YPR167C, strain met16, stronger effect = lower value 0.99 | S. cerevisiae deletion strains, strain wtn01, stronger effect = lower value 0.976 | S. cerevisiae strains, strain wild type, stronger effect = lower value 0.991
